# Results from PubChem BioAssay AID1508619 (National Center for Advancing Translational Sciences (NCATS), 2020).
# Records with an inconclusive call do not appear. Unmarked numbers belong to inactive results. The source made the active and inactive calls. Calls follow the shape of the dose curve; as a rule, active = well fitted inhibition curve with a large enough effect; inconclusive = small, poorly fitted or top-dose-only effect; inactive = no such curve, though single readings can be large or run the other way.
# Assay: Counterscreen qHTS for Identification of Calcium Integrin Binding Protein 1 (CIB1) Competitor
# Settings: series mostly up to 114 µM; activity, negative = inhibition: at the top concentration
# Excerpt: Assay Provider: Ulhas P. Naik, PhD
# Sidney Kimmel Medical College
# Thomas Jefferson University, Philadelphia, PA
# Primary function of platelets is to maintain hemostasis. At the site of vascular injury, platelets adhere to adhesive proteins such as collagen and von Willebrand factor. Adherent platelets are activated and generate soluble platelet agonists such as thrombin, ADP and thromboxane A2. Following exposure of circulating platelets to these agonists, results in platelet shape change, granule secretion and activation of platelet integrin alphaIIb-beta3. Ligand binding to activated integrin alphaIIb-beta3 triggers outside-in signaling, leading to platelet aggregation, stabilization of platelet plug, and clot retraction. Upon atherosclerotic plaque rupture also causes platelet plug formation, which underlies a number of cardiovascular diseases such as myocardial infraction and stroke. A number of anti-platelet drugs such as aspirin, clopidogrel, prasugrel, vorapaxar, and eptifibatide are currently available to prevent the thrombotic complications. However, these anti-platelet agents have several limitations including inherent variability in individual responses, developing resistance, and serious bleeding side effects. For these reasons they are not suitable for long-term protection. Based on the experiences with current anti-platelet drugs, it appears that the most useful therapeutic approach is to intersect the secondary responses such as integrin outside-in signaling or recruitment of platelets by TxA2 and secreted ADP. Compounds, which can largely preserve the primary hemostatic function of platelets but inhibit secondary response will be most desired therapeutic agents for treatment of cardiovascular disease.
# CIB1 is a calcium integrin binding protein, which specifically interact with the alphaIIb subunit of integrin alphaIIb-beta3. Binding of CIB1 to alphaIIb regulates the outside-in signaling in platelets, which is needed for thrombus stabilization and thrombus growth. […] Therefore, we propose that discovery of a small molecule that can prevent the association of CIB1 and alphaIIb-beta3 will be a potential anti-platelet agent that can block the thrombus formation without undue effect on hemostasis.
# To develop fluorescence polarization (FP) assay using fluorescently labeled alphaIIb peptide and CIB1 protein. Using FP assay characterize the binding affinity, competitive inhibition, and acceptable Z factor (0.5 to1) in order to perform the HTS to identify small molecule compound that can prevent CIB1 binding to platelet integrin alphaIIb-beta3. Active compounds were re-acquired and validated using confirmatory and counterscreens (using 100 nM scrambled peptide).
# [1] Naik MU, Nigam A, Manrai P, et al. CIB1 deficiency results in impaired thrombosis: the potential role of CIB1 in outside-in signaling through integrin alpha IIb beta 3. J Thromb Haemost. 2009;7(11):1906-1914. doi:10.1111/j.1538-7836.2009.03581.
# SEQUENCE No. (1, 2, 3, etc.); […] (e.g., Cells, Incubation, Reagent, etc.); VALUE and DESCRIPTION.
# 1; Reagent; 3 uL; Protein or buffer (4/3x)
# 2; Compound; 46 nL; Control inhibitor / compound library
# 3; Time; 15 min; Room temperature incubation
# 4; Reagent; 1 uL; Fluorescent labeled peptide (4x)
# 5; Time; 1000 rpm; Centrifuge
# 6; Time; 15 min; Room temperature incubation
# 7; Detection; Ex 480/ Em 540; ViewLux Fluorescence Read
# NOTES (numbers refer to sequence above)
# 1; Protein Mixture: C1B1-GST (final concentrations of 1 uM). Buffer composition: 5 mM HEPES pH 7.4, 125 mM NaCl, 5 mM CaCl2, 0.01% Tween20.
# 2; Control Inhibitor: unlabeled peptide (final concentration range 17.4 nM to 572 uM). Compound Library final concentration range 18.3 nM to 114 uM.
# 3; Room temperature incubation.
# 4; Fluorescent Labeled Peptide: FITC-alphaIIb (final concentration of 100 nM). Sequence of Scrambled peptide: Acetyl-[…]-FITC (purity is 95.37%).
# 6; Room temperature incubation.
# […]
# % is scaled to controls: 0 for no effect and ±100 for the full control effect; potency is read from the fitted curve at half-maximal effect.
SMILES,"activity, negative = inhibition [%]",Potency
C[C@@H](NCc1cc2ccccc2[nH]1)c1cccc2ccccc12,-14.1,
CCc1ccc(NC(=O)C(=O)NNC(=O)c2cccs2)cc1,56.2,
CCOC(=O)c1nnc(N[S+](=O)([O-])c2ccc(NC(=O)Cc3ccc(Cl)c(Cl)c3)cc2)s1,47.7,
O=S(=O)(c1ccc2nc(Cl)c(Cl)nc2c1)N1CCN(S(=O)(=O)c2c(F)cccc2F)CC1,-20,
Cc1cc2nc3ccc(=[N+](C)C)cc-3sc2cc1N,,44.7 µM (active)
CC(O)c1ccc(-c2ccc3ncnc(N4CCOCC4)c3c2)o1 (stereo not given),-5.68,
COc1ccc(C(=O)Nc2nc(-c3ccccc3)cs2)c(NS(=O)(=O)c2ccc(C)cc2)c1,70.2,
NC(=O)c1ccc(O)c2ncccc12,5.73,
CSC(Cc1ccc(Cl)cc1)C(=O)Nc1ccc(Cl)cc1C(=O)O (stereo not given),3.41,
COc1ccc(CC(=O)Nc2ccc(S(=O)(=O)Nc3cc(C)on3)cc2)cc1C,-11.6,
CC(C)(O)CCc1ccc(OCc2cc(-c3cccc(OC(F)F)c3)c3ncccc3c2)cc1,-6.79,
COc1cc([C@H]2Oc3cc([C@H]4Oc5cc(O)cc(O)c5C(=O)[C@@H]4O)ccc3O[C@@H]2CO)ccc1O,,inactive
CCCC1CCN(C(=O)COC(=O)c2ccc(S(C)(=O)=O)c([N+](=O)[O-])c2)CC1,-26.4,
Cn1cc(-c2[nH]c3cc(NC(=O)[C@H](N)C4CCCCC4)cc4c3c2C=NNC4=O)cn1,,79.4 µM (active)
CCOC(=O)c1c(-c2ccc(C)o2)csc1NC(=O)CSc1nnnn1-c1ccccc1,-19.9,
Oc1cccc2cc(C3CC3)cnc12,-16.4,
O=C(O)c1ccc(O)c2ncc(-c3n[nH]nc3-c3ccccc3)cc12,,inactive
CC1(C)OB(c2ccc(O)c3ncc(N4CCNCC4)cc23)OC1(C)C,,20 µM (active)
Cc1ccc(C(=O)NC(c2ccco2)c2cc(Cl)c3cccnc3c2O)cc1 (stereo not given),37.6,
CN(C(=O)c1cccs1)c1cccnc1,,44.7 µM (active)

SMILES,"activity, negative = inhibition [%]",Potency
NC[C@@H](O)c1ccc(O)c(O)c1,-1.26,
NC(=O)c1ncn([C@@H]2O[C@H](CO)[C@@H](O)[C@H]2O)c1O,-4.81,
C/C(=C\c1ccc2c(c1)OCO2)C1Nc2cccc3cccc(c23)N1,,12.6 µM (active)
CC(OC(=O)c1ccc(S(C)(=O)=O)c([N+](=O)[O-])c1)C(=O)NC1C2CC3CC(C2)CC1C3 (stereo not given),-10.4,
C=C(CC)C(=O)c1ccc(OCC(=O)O)c(Cl)c1Cl,-29.6,
O=C(O)c1ccc(-c2ccc3ncnc(NCc4nccs4)c3c2)o1,-15.8,
O=C(Cc1ccccc1)NC(c1ccco1)c1cc(Cl)c2cccnc2c1O (stereo not given),50.2,
Cc1ccc2nc3sc(C(=O)NCc4ccco4)cc3cc2c1,,inactive
Cc1ccc(OCCn2c(CCNC(=O)c3ccsc3)nc3ccccc32)cc1,125,
O=C1CCCC2=C1C(c1[nH]ncc1Cl)N=C(Nc1nc3ccccc3o1)N2 (stereo not given),-16.6,
Cc1ccc(S(=O)(=O)Nc2ccc(Br)cc2C(=O)Nc2nc(-c3ccccc3)cs2)cc1,197,
OCc1ccc(-c2ccc(-c3ccc(CO)s3)o2)s1,107,
Cc1ccc(S(=O)(=O)Nc2cnccc2C(=O)Nc2nc3ccccc3s2)cc1,11.3,
CSc1cc2c(s1)c1cnn(Cc3cccc(N)c3)c(=O)c1n2C,-44.6,
Cn1c(NC2=NC3(CCCC3)C3=C(CCCC3=O)N2)nc2ccccc21,-10.7,
O=C(NNC(=O)c1nc2ccccc2[nH]1)OCc1ccccc1,-15.8,
O=C(NC(c1ccco1)c1cc(Cl)c2cccnc2c1O)c1cccs1 (stereo not given),82.3,
O=C(O)c1c(Cl)c(Cl)c(Cl)c(Cl)c1-c1c2cc(I)c(=O)c(I)c-2oc2c(I)c(O)c(I)cc12,272,
Nc1ccc(CNc2ccc([S+](=O)([O-])Nc3nccs3)cc2)c(O)c1,,50.1 µM (active)
O=[S+]([O-])(NCc1nccs1)c1ccc(Nc2nc(-c3ccccc3)cs2)cc1,,50.1 µM (active)
